Measurements from PubChem BioAssay (NCATS).
Results filed as inconclusive are left out. Calls of active or inactive are those of the source. Calls follow the shape of the dose curve; as a rule, active = well fitted curve in the direction sought with a large enough effect; inconclusive = small, poorly fitted or top-dose-only effect, or another doubt; inactive = no such curve, though single readings can be large; an effect the other way counts as inactive or inconclusive.

How the values were obtained:
[1] = qHTS of pediatric cancer cell lines to identify multiple opportunities for drug repurposing: Primary screen for MG 63 (6-TG R) cells (AID 1347105); also: nearly all actives have a fitted effect of over 50% in size
Summary of the method: (§1)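 Cells plated at 500-1,000/well in growth medium, compounds added after 5 h. MIPE tested at 11 points (from 0.78 nM), NPC at 8 points (from 0.59 nM). CellTiter-Glo luminescence after 48 h; concentration-response curves from primary screen.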

[2] = qHTS of pediatric cancer cell lines to identify multiple opportunities for drug repurposing: Primary screen for control Hh wild type fibroblast cells (AID 1347106);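 also: series mostly up to about 46 µM; a drop in luminescence marks cytotoxicity and a rise apparent proliferation; nearly all actives have a fitted effect of over 55% in size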
Summary of the method: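 Cells (500-1,000/well) in growth media were settled 5 h at 37 degrees C, then given compounds for 48 h. Viability was read as CellTiter-Glo luminescence. Primary runs used MIPE at 11 points (0.78 nM-46 µM) and NPC at 8 points (0.59 nM-46 µM); follow-ups used 11 points.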

[3] = qHTS of pediatric cancer cell lines to identify multiple opportunities for drug repurposing: Primary screen for Rh30 cells (AID 1347107); also: series mostly up to about 46 µM; nearly all actives have a fitted effect of over 75% in size
Summary of the method: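 Viability after 48 h compound treatment at 37C, 500-1,000 cells/well, read as ATP luminescence with CellTiter-Glo. Primary screens used 11-point (MIPE, 0.78 nM-46 µM) or 8-point (NPC, 0.59 nM-46 µM) final concentrations; follow-up screens used 11-point dilutions.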

[4] = qHTS of pediatric cancer cell lines to identify multiple opportunities for drug repurposing: Primary screen for Rh41 cells (AID 1347108);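 also: series mostly up to about 46 µM; luminescence drop marks cytotoxic hits; nearly all actives have a fitted effect of over 70% in size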
Summary of the method: as §1

Measured: Potency

NC(=O)n1c(O)c(C(=O)c2cccs2)c2cc(Cl)ccc21
inactive: all assays above

C[C@@H](O)[C@H]1C(=O)N2C(C(=O)O)=C(S[C@@H]3CN[C@H](CNS(N)(=O)=O)C3)[C@H](C)[C@H]12
inactive: all assays above

Cc1ncc(CO)c(C=O)c1O
inactive: all assays above

COc1ccc(-c2cc(C(F)F)nn2-c2ccc(S(N)(=O)=O)cc2)cc1F
inactive: all assays above

C[N+]12CCC(CC1)C(OC(=O)C(O)(c1ccccc1)c1ccccc1)C2 (configuration not stated)
inactive: all assays above

CCCCN1C[C@H](O)[C@@H](O)[C@H](O)[C@H]1CO
inactive: all assays above

c1ccc(-c2nc[nH]c2-c2ccccc2)cc1
inactive: all assays above

CC(C)(C)CC(C)(C)c1ccc(O)c(-n2nc3ccccc3n2)c1
inactive: all assays above

CCN1CCCC(OC(=O)C(c2ccccc2)c2ccccc2)C1 (configuration not stated)
inactive: all assays above

CCOc1cc(OCC)c(C(=O)CCC(=O)O)cc1OCC
inactive: all assays above

O=C(NCCc1c[nH]c2ccccc12)c1cccnc1
inactive: all assays above

CCN(CC)CCOc1ccccc1C(=O)CCc1ccccc1
inactive: all assays above

CCCCCCCCCCCCCC(=O)OC(C)C
inactive: all assays above

NS(=O)(=O)Cc1noc2ccccc12
inactive: all assays above

COc1cc(C(=S)N2CCOCC2)ccc1O
inactive: all assays above

CCCCN=C(N)N=C(N)N
inactive: all assays above

CC(C)Cc1ccc(CC(=O)O)cc1
inactive: all assays above

NS(=O)(=O)c1cc2c(cc1Cl)NC(CC1CCCC1)NS2(=O)=O (configuration not stated)
inactive: all assays above

NCCNC(=O)c1ccc(Cl)cn1
inactive: all assays above

CCN(CC)CCNC(=O)c1cc(Br)c(N)cc1OC
inactive: all assays above

CC[N+](C)(CC)CCOC(=O)C(O)(c1ccccc1)C1CCCCC1 (configuration not stated)
inactive: all assays above

COc1cc(C)nc(-n2nc(C)cc2OC)n1
inactive: all assays above

COc1cc(NS(=O)(=O)c2ccc(N)cc2)ncn1
inactive: all assays above

CC(=O)NCCCCCC(=O)O
inactive: all assays above

Nc1ccc(S(=O)(=O)NCc2ccccc2)cc1
inactive: all assays above

Cc1cccc(C)c1NC(=O)c1ccccc1C(=O)O
inactive: all assays above

C/C=C/c1ccc(O)c(OC)c1
inactive: all assays above

C=C[C@H]1CN2CC[C@H]1C[C@H]2[C@H](O)c1ccnc2ccc(OC)cc12
inactive: all assays above

O=C(CN1CCN(Cc2ccc3c(c2)OCO3)CC1)N1c2ccccc2Sc2ccccc21
inactive: all assays above

NC1CCN(c2nc3c(cc2F)c(=O)c(C(=O)O)cn3-c2ccc(F)cc2F)C1 (configuration not stated)
inactive: all assays above

CC(=O)Nc1ccc(S(=O)(=O)Nc2ccc([N+](=O)[O-])cc2)cc1
inactive: all assays above

OC1C(O)C(O)C(O)C(O)C1O (configuration not stated)
inactive: all assays above

Cc1ccccc1OCC(O)CO (configuration not stated)
inactive: all assays above

OC[C@H]1O[C@@H](Oc2ccc(O)cc2)[C@H](O)[C@@H](O)[C@@H]1O
inactive: all assays above

O=C(O)c1ccc(S(=O)(=O)N(Cl)Cl)cc1
inactive: all assays above

CCCCCCCCOc1ccc(C(=O)c2ccccc2)c(O)c1
inactive: all assays above

CC(CNC1CCCCC1)OC(=O)c1ccccc1 (configuration not stated)
inactive: all assays above

O=C(c1ccc(F)cc1)C1CCN(CCn2c(=S)[nH]c3ccccc3c2=O)CC1
inactive: all assays above
